Measured values taken from PubChem BioAssay (NCATS).
Results filed as inconclusive are left out. A call without a number means that no potency is given here. The source made the active and inactive calls. The call rests on the fitted dose curve; in most records, active means well fitted inhibition curve with a large enough effect; inconclusive means small, poorly fitted or top-dose-only effect; inactive means flat fitted curve, though single readings scatter.

assay: P-glycoprotein substrates identified in KB-8-5-11 adenocarcinoma cell line, qHTS therapeutic library screen (AID 1346987); details: KB-8-5-11 (P-gp overexpressing) viability, CellTiter-Glo, 72 h; series mostly up to 44.5 µM; further: nearly all actives have a fitted effect of over 65% in size
Procedure, shortened: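 P-gp-mediated resistance screen: KB-8-5-11 cells treated 72 h with compounds in dose-response. CellTiter-Glo viability.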
Potency means the concentration at half of the fitted maximal effect.

Q: For `COC(=O)/C=C/C12COC(C)(C)C1C(O)C(OC(C)=O)C1(C)C2CCC2(C)C(c3ccoc3)OC(=O)C3OC321` (stereo unspecified), which Potency is on record?
A: inactive

Q: For `C[C@@H]1CCC2C(C)(C)[C@H](O)CC[C@]2(C)[C@@]12Cc1c(O)cc3c(c1O2)CN([C@@H](CCC(=O)O)C(=O)O)C3=O` (stereo partly specified), which Potency is on record?
A: inactive

Q: With `CC(=O)O[C@@H]1[C@@H](O)[C@H](C)O[C@@H](O[C@H]2[C@@H]3C=CO[C@@H](O[C@@H]4O[C@H](CO)[C@@H](O)[C@H](O)[C@H]4O)[C@@H]3[C@@]3(CO)O[C@@H]23)[C@@H]1OC(=O)/C=C/c1ccccc1` as the compound, how does the Potency read?
A: inactive

Q: Which Potency does the source give for `COc1cc2ncnc(N3CCC(Oc4cnc5ccccc5n4)C3)c2cc1OC` (stereo unspecified) here?
A: 461 nM (active)

Q: Which Potency does the source give for `C=C1C[C@]23C[C@H]1CC[C@H]2[C@]1(C)CCC[C@@](C)(C(=O)O)[C@H]1[C@@H]3C(=O)O` here?
A: inactive

Q: With `O=C(CC(c1ccccc1)c1ccccc1)N1CCN(C(c2ccccc2)c2ccccc2)CC1` as the compound, how does the Potency read?
A: 16400 nM (active)

Q: For `O=C(O)/C=C/c1ccc(-c2ccc(O)c(C34CC5CC(CC(C5)C3)C4)c2)cc1`, which Potency is on record?
A: 580 nM (active)

Q: Which Potency does the source give for `CC(C)CN(C[C@@H](O)[C@H](Cc1ccccc1)NC(=O)O[C@@H]1CO[C@H]2OCC[C@H]21)S(=O)(=O)c1ccc(N)cc1` here?
A: inactive

Q: With `CC(C)(C)OC(=O)N1CCC(OCc2nc(-c3ccncc3)no2)CC1` as the compound, how does the Potency read?
A: inactive

Q: Which Potency does the source give for `O=C(Nc1ccc(S(=O)(=O)Nc2ccccc2Cl)c(Cl)c1)c1ccccn1` here?
A: inactive

Q: Which Potency does the source give for `COc1cc(OC)c(/C=C/S(=O)(=O)Cc2ccc(OC)c(NCC(=O)O)c2)c(OC)c1` here?
A: 461 nM (active)
